Shown are actives, neighbours in structure and some others; about 6% of the full set was active somewhere.
D3 ag – qHTS of D3 Dopamine Receptor Agonist: qHTS. AID 652048, 2013. D(3) dopamine receptor (Homo sapiens), P35462. max activation, %. D3R DiscoveRx beta-arrestin cells, luminescence, 90 min. 410,000 tested, 0.58% active; in the data active = max activation above about 30%
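Cells at 1500/well, incubated overnight, then treated with pinned compounds (dopamine as control) for 90 min at 37 degrees C. DiscoveRx reagent added for 30 - 60 minutes at room temperature; luminescence read.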
D3 antag – qHTS of D3 Dopamine Receptor Antagonist: qHTS. 360,000 tested, 2.5% active. AID 652054, 2013. max response, negative = inhibition, %. D3R cells, DiscoveRx beta-arrestin luminescence, antagonist mode; active compounds read low. D(3) dopamine receptor (Homo sapiens), P35462; in the data active = max response below about -50%; inconclusive = no clear call, values can overlap the other calls
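Cells expressing the human receptor were seeded at 1500 cells/well, incubated overnight at 37 degrees C in 5% CO2, then exposed to library compounds with dopamine controls for 90 minutes at 37 degrees C before luminescent detection.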
D1 antag – Antagonist of Human D 1 Dopamine Receptor: qHTS. HEK293 TREx D1 cells, calcium flux, dopamine EC80; active compounds read low. activity change, negative = inhibition, % at 10 µM. 360,000 tested, 3.2% active. AID 504652, 2011; in the data active = activity change below about -30%
Target sequence (P21728 whole entry, looked up): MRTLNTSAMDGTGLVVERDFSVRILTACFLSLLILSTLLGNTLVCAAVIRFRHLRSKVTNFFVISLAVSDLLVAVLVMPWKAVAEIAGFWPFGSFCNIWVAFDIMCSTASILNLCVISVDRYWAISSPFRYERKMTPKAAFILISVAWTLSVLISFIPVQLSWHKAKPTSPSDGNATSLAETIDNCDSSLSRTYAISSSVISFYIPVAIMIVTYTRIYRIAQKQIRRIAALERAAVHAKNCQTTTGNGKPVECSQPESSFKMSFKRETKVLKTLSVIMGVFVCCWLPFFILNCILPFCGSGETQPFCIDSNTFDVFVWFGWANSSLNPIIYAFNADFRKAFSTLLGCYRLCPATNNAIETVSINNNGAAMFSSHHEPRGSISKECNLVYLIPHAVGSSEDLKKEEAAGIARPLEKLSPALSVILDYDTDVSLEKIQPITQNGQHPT
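Tetracycline-induced HEK293 Trex D1 cells, force-coupled to calcium, dye-loaded; compounds added and read 180 s, then EC80 dopamine added and calcium flux tracked kinetically another 180 s.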
D1 potentiator – Potentiators of Human D1 Dopamine Receptor: qHTS; HEK293 TREx D1 cells, calcium flux, dopamine EC20 potentiation; potentiation, % at 10 µM; 360,000 tested, 0.036% active; in the data active = potentiation above about 30%
D1 agonist – Allosteric Agonists of the Human D1 Dopamine Receptor: qHTS. 360,000 tested, 1% active. HEK293 T-REx D1 cells, calcium flux, agonist mode. D(1A) dopamine receptor (Homo sapiens), P21728. activation, % at 2 µM. AID 504660, 2011; in the data active = activation above about 30%
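Tetracycline-induced HEK293 TREx D1 cells, force-coupled to calcium signalling, were dye-loaded with a no-wash calcium kit. Compound was pin-added after a 10 s baseline. Fluorescence was read kinetically at 1 cycle/s for 180 s, with calcium rises flagged as agonism.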
Numbers stand for hits; n = inactive; u = inconclusive; x = not tested or not shown.

SMILES	D3 ag	D3 antag	D1 antag	D1 potentiator	D1 agonist
Cc1ccc(OCC(O)CN2CCc3ccccc3C2)c(C)c1 (configuration not stated)	n	-104	n	n	n
CCCCn1c2nc3ccccc3nc2c2c(=O)n(CCC(C)C)cnc21	n	n	-42	n	n
COc1ccccc1NC(=O)CSc1nc2c(oc3ccccc32)c(=O)n1C	31	n	n	n	n
CCCCN(CC)CCNC(=O)Cn1c(=O)c2cccn2c2cccnc21	n	x	n	n	n
CN(Cc1nc(-c2ccccc2)no1)C(=O)c1ccc2c(c1)OCO2	n	-50.2	n	n	n
O=C(CCCCCN1C(=O)c2cccc3cccc(c23)C1=O)NC1CCS(=O)(=O)C1 (configuration not stated)	n	n	-31	n	n
O=C(CN(c1cc(C(F)(F)F)ccc1Cl)S(=O)(=O)c1ccccc1)NCCc1ccccc1	n	x	n	n	n
COc1ccc(-n2cc(C(=O)Oc3cc(C)cc(C)c3)c3ccccc3c2=O)cc1	n	x	n	n	n
NNC(=O)c1ccccc1CO	34	n	x	x	x
Cc1ccc(N(CCC(=O)N2CCOCC2)S(=O)(=O)c2ccccc2)cc1	n	n	-55	x	n
Cc1nn(-c2ccccc2)c(OC(=O)c2ccccc2Br)c1S(=O)(=O)c1ccccc1	n	x	n	n	n
Cc1c(C(=O)NCc2ccccc2)sc2nc3n(c(=O)c12)CCCCC3	n	x	n	n	45
Cc1ccc(-c2noc(CSc3nnc(Cc4ccccc4)n3-c3cccc(C)c3)n2)cc1	n	n	n	n	n
COc1ccc(S(=O)(=O)n2nc(C)c(S(=O)(=O)N3CCCCCC3)c2C)cc1C	n	x	n	n	n
Cc1ccc(C(=O)O)c(C(=O)Nc2nc3ccccc3s2)c1	30	n	n	n	n
CN(C)c1ccc(CNC(=O)C2CCN(Cc3cc4ccccc4n3Cc3ccccc3)CC2)cc1	n	x	n	n	n
O=C1NC2(C=Cc3c(ccc4ccccc34)O2)Oc2ccccc21 (configuration not stated)	n	-51	n	n	n
CCCCNC(=S)N=Nc1c(O)[nH]c2ccccc12	n	n	-31.2	n	n
CCOc1ccc(CNC(=O)c2ccc3c(c2)c(C)c(C)n3Cc2ccccc2)cc1OC	n	x	n	n	n
CC1(C)CC(=O)C2=C(C1)Nc1ccccc1S2	n	n	n	n	n
CCc1cccc(C)c1NC(=O)c1ccccc1	n	n	n	n	n
COc1ccc(-c2nc(C)c(CCNC(=O)C(=O)Nc3cccc(F)c3)s2)cc1OC	n	x	n	n	n
Cc1cc(C)c([N+](=O)[O-])cc1-c1ccc(/C=N/c2c(-c3ccco3)nc3ccccn23)o1	n	n	-50	n	n
CCCCNc1c(-c2ccc(-c3cccc(Cl)c3)cc2)nc2ccccn12	63.0	n	n	n	n
CN(C)c1ccc(CNS(=O)(=O)c2ccc(-c3cc(C(F)(F)F)on3)s2)cc1	n	x	n	n	n
SMILES	D3 ag	D3 antag	D1 antag	D1 potentiator	D1 agonist
COc1cc(Br)c(C[N+]2(CCOCCC3CCC4CC3C4(C)C)CCOCC2)cc1OC (configuration not stated)	n	x	x	x	x
O=c1oc2ccccc2c2c1C1O[C@](c3ccsc3)(Cc3ccccc31)O2	x	x	n	n	n
N#Cc1ccccc1Cn1c(=O)n(CCCC(=O)NCc2ccc3c(c2)OCO3)c(=O)c2sccc21	n	x	n	n	n
Cc1ccc(CNCCCSc2nc(C)cc(C)n2)cc1	n	-92.5	n	n	n
CN1/C(=C\C=C2/SC(=S)NC2=O)C(C)(C)c2ccccc21	n	-53	n	n	436
CC(=O)N[C@@H](CC(=O)N[C@@H](CCC(=O)O)C(=O)O)C(=O)O	n	x	x	x	x
COc1ccc(OCC(=O)NCC2(N3CCN(C)CC3)CCCCC2)cc1	n	x	n	n	n
O=C(Oc1ccc2ccccc2c1Br)N1CCCCCC1	n	u	n	n	n
CC1CN(C(=O)Nc2ccc(C(=O)NCc3ccccc3F)cc2)c2ccccc2S1 (configuration not stated)	n	x	n	n	n
CCn1cc2nc(SCC(=O)Nc3ccccc3F)n(Cc3ccc(C)cc3)c(=O)c2n1	n	x	n	n	n
CCC1CCCCN1S(=O)(=O)c1ccc(C(=O)Nc2nnc(-c3ccccc3Cl)o2)cc1 (configuration not stated)	n	-85.9	n	n	n
O=C(NCCCN1CCN(Cc2ccccc2Cl)CC1)Nc1ccccc1	n	n	n	n	n
Cc1ccc(CN2CCNC(=O)C2CC(=O)N(C)C2CCOCC2)cc1 (configuration not stated)	n	n	-33.1	n	n
CCCN(CCO)CCCc1ccccc1	n	n	n	n	n
CC(=O)Nc1ccc(S(=O)(=O)N2CCN(c3cc(C(F)(F)F)ccn3)CC2)cc1	n	n	n	n	n
COc1ccc(OC)c(NC(=O)c2c(NCc3ccc(N(C)C)cc3)sc3c2CCCC3)c1	n	x	n	n	n
COc1cccc2cc(C(=O)NCCc3c(C)[nH]c4ccc(Br)cc34)c(=O)oc12	n	x	n	n	n
Cc1nc2nc(SCC(=O)NCc3ccccc3)nn2c(C)c1Cc1ccccc1Cl	n	x	n	n	n
COc1ccc2oc(=O)c(C(=O)NCc3ccc(C)cc3)cc2c1	n	n	-37.3	n	n
CCc1ccc(NCc2cc3ccc(OC)cc3n(CC(=O)Nc3cccc(Cl)c3C)c2=O)cc1	n	x	n	n	n
COc1ccc(CN2C(=O)C(C)Nc3ncnc(N4CCc5ccccc5C4)c32)cc1 (configuration not stated)	n	n	x	x	x
CC(C)(C)OC(=O)NCc1ccc(NC(=O)c2nc[nH]c2C(=O)N[C@@H](Cc2ccccc2)C(=O)OCc2ccccc2)cc1	31	n	n	n	n
Cc1[nH]c2ccccc2c1C(=O)C(=O)N1CCN(c2cccc(Cl)c2)CC1	n	n	-37.8	n	n
CC(C)CCN(C(=O)Cc1ccc(Cl)c(Cl)c1)c1c(N)n(Cc2ccccc2)c(=O)[nH]c1=O	n	-72.2	n	n	n
CCn1ccc2cc(S(=O)(=O)N3CCCN(C(=O)NCC(C)C)CC3)ccc21	n	x	n	n	n

Compound activity from PubChem.
